According to PubChem BioAssay (NCI):
About 83,000 compounds went through this panel and 20% of them were active in at least one assay; those are over-represented in the sample as a whole.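 Step 1: grow cells in 96-well plates. Step 2: add test compound at a single concentration. Step 3: incubate 48 h. Step 4: record percent growth.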 Unmarked numbers belong to inactive results. The source made the active and inactive calls. Rule for the calls: active = growth percent below 10; inactive = the rest.

How the values were obtained:
Experiment in all cases: NCI-60 one-dose screen, 48 h (100 = growth as untreated, 0 = no growth, -100 = all killed)
Settings in all cases: 10 µM unless noted
NCI-H23 lung = tested on: NCI-H23 lung
NCI-H226 lung = tested on: NCI-H226 lung
NCI-H322M lung = tested on: NCI-H322M lung
HOP-62 NSCLC = tested on: HOP-62 NSCLC
NCI-H460 lung = tested on: NCI-H460 lung
HOP-92 NSCLC = tested on: HOP-92 NSCLC
NCI-H522 lung = tested on: NCI-H522 lung
A549/ATCC NSCLC = tested on: A549/ATCC NSCLC
786-0 renal = tested on: 786-0 renal
DU-145 prostate = tested on: DU-145 prostate
K-562 leukemia = tested on: K-562 leukemia
MALME-3M melanoma = tested on: MALME-3M melanoma
MDA-MB-231 breast = tested on: MDA-MB-231 breast
RXF 393 renal = tested on: RXF 393 renal
SF-268 CNS = tested on: SF-268 CNS
SF-295 CNS = tested on: SF-295 CNS
SF-539 CNS = tested on: SF-539 CNS
UACC-257 melanoma = tested on: UACC-257 melanoma
M14 melanoma = tested on: M14 melanoma

Row | SMILES | growth (NCI-H23 lung) | growth (NCI-H226 lung) | growth (NCI-H322M lung) | growth (HOP-62 NSCLC) | growth (NCI-H460 lung) | growth (HOP-92 NSCLC) | growth (NCI-H522 lung) | growth (A549/ATCC NSCLC) | growth (786-0 renal) | growth (DU-145 prostate) | growth (K-562 leukemia) | growth (MALME-3M melanoma) | growth (MDA-MB-231 breast) | growth (RXF 393 renal) | growth (SF-268 CNS) [%] | growth (SF-295 CNS) | growth (SF-539 CNS) | growth (UACC-257 melanoma) | growth (M14 melanoma)
1 | NS(=O)(=O)Oc1ccc(-c2sc3cc(O)ccc3c2C(=O)c2ccc(OCCN3CCCCC3)cc2)cc1 | 88% | 79% | 90.6% | 67% | 20.3% | 60.4% | 65.8% | 33.4% | 71.6% | 51.2% | 14.1% | 63.7% | 72% | 66.8% | 68.4 | 48.1% | 62.8% | -44.2% (active) | -17% (active)
2 | O=S(=O)(NCCNc1cc(-c2c(-c3cccc(O)c3)nc3sccn23)ccn1)c1ccc(Cl)cc1 | 79.1% | 62.4% | 86% | 103% | 58.3% | 74.7% | 66.1% | 57.6% | 62.1% | 67.8% | 42.5% | 94% | 80.6% | 71.7% | 47.9 | 85% | 91.8% | 95.2% | 68.2%
3 | CC(C)(C)OC(=O)N1Cc2cc3ccccc3nc2C1CO (centres undefined) | 85.9% | 92.1% | 104% | 102% | 107% | 96.7% | 110% | 95.6% | 95.8% | 98.6% | 133% | 120% | 96.6% | 66.5% | 102 | 92.8% | 95.7% | 19.1% | 98.7%
4 | COc1ccc(/C=C(\C#N)n2nnc3ccccc32)cc1 | 15.1% | 1.15% (active) | 25.8% | 26.2% | 2.42% (active) | 24.7% | 21.2% | 19.5% | 7.4% (active) | -5.07% (active) | 15% | 44.1% | -14.5% (active) | -39.3% (active) | 21.3 | -3.98% (active) | -46.4% (active) | 77.5% | -11% (active)
5 | CCCN1CCN(c2ccc3nc(-c4ccc5nc(-c6ccc(OCC)c(OCC)c6)[nH]c5c4)[nH]c3c2)CC1 | -53.3% (active) | -58.2% (active) | -18.7% (active) | -64.9% (active) | -80.3% (active) | 40.5% | -44.8% (active) | -50.2% (active) | -89% (active) | -64.1% (active) | -5.53% (active) | -82.4% (active) | -80.2% (active) | -92.3% (active) | 15.8 | -63.2% (active) | -87.9% (active) | -29.7% (active) | -65.7% (active)
6 | C[C@@H]1CC[C@@H]2[C@@H]1[C@H](OC(=O)c1ccc3ccccc3c1)[C@]1(C3CCCCC3)C[C@@H](OC(=O)CO)[C@@]2(C)O1 | 65.1% | 51.8% | 81.5% | 68% | 49.9% | 34.9% | 49.4% | 48.8% | -7.27% (active) | 72.1% | 39.6% | 99.9% | 63.1% | 8.34% (active) | 31.4 | 68.2% | 90.2% | 63.3% | 61.4%
7 | CCCCCCCSc1ccc(C(=O)O)cc1 | 102% | 97.2% | 99.7% | 106% | 104% | 83.5% | 100% | 98.9% | 100% | 119% | 105% | 111% | 112% | 94.4% | 109 | 94.3% | 99.7% | 95.8% | 113%
8 | O=C(Nc1ccccc1Cl)OCCN1CCOCC1 | 99.7% | 99% | 98.7% | 106% | 109% | 85.6% | 64.5% | 98.5% | 88.7% | 109% | 90.6% | 114% | 111% | 114% | 107 | 103% | 105% | 105% | 90.7%
9 | Cc1[nH]c(-c2nc3ccccc3[nH]2)c(C)c1C(=O)N1CCc2sccc2C1 | 91.2% | 88.3% | 98.6% | 98.2% | 94.4% | 81.6% | 77.1% | 93% | 99.7% | 102% | 82.9% | 85.9% | 85.9% | 101% | 97.3 | 100% | 87.5% | 96.9% | 94.6%
10 | CC(C)N(CCOC(=O)Nc1ccccc1Cl)C(C)C | 105% | 86.3% | 102% | 93.3% | 103% | 84.4% | 78.6% | 98.4% | 98.8% | 105% | 104% | 104% | 106% | 108% | 101 | 104% | 104% | 99.1% | 99.5%
11 | COc1cc(/C=C2\C=C(c3ccccc3)N(CCc3ccccc3)C2=O)cc(OC)c1OC | 74.1% | 67.6% | 70.1% | 61.6% | 76.1% | 41.3% | 65.7% | 70.4% | 11.7% | 73.8% | 94.2% | 50.1% | 5.9% (active) | 72.3% | 44.7 | 53.3% | -17.2% (active) | 88.2% | 73.6%
12 | CCOC(=O)c1c(C)nc2c(c1N)/C(=C/c1cc(OC)c(OC)c(OC)c1)C(=O)N2c1ccc(OC)cc1 | 78.8% | 86.7% | 88.4% | 128% | 48.5% | 40.7% | 50.4% | 88.8% | 44.5% | 16.3% | 23.4% | 76% | 67% | 87.2% | 45.9 | 88.1% | 80.2% | 73.6% | 43.6%
13 | O=C1Nc2ccccc2/C1=N/N=C/c1ccc(OC2OC(CO)C(O)C(O)C2O)cc1 (centres undefined) | 102% | 104% | 105% | 103% | 111% | 111% | 95% | 102% | 109% | 114% | 98.3% | 101% | 105% | 114% | 102 | 110% | 97.5% | 106% | 108%
14 | C=C1C(=O)O[C@H]2[C@H]1CC/C(Cn1cc(CNCCc3c[nH]c4ccc(Cl)cc34)nn1)=C\CC[C@@]1(C)O[C@@H]21 | 92.9% | 91.1% | 85.7% | 78.7% | 99% | -7.88% (active) | -91% (active) | 84.1% | 67.4% | 83.6% | 2.7% (active) | 53.9% | 59.7% | 16% | 77.9 | 95.4% | 53.6% | 53.4% | 66.1%
15 | Cc1cc(-c2ccc(N(C)C)cc2)c2sc(=O)[nH]c2n1 | 82.6% | 64.6% | 78.1% | 70.2% | 65.2% | 85.5% | 56.5% | 66% | 77.2% | 98.8% | 24.5% | 71.1% | 71.4% | 51.2% | 69.5 | 48.6% | 52.9% | 81.4% | 44.5%
16 | CCN(CC)c1ccc(Nc2ccc(CC(=O)c3ccccc3)cc2)cc1 | 81.1% | 97.4% | 90.7% | 94.6% | 96.3% | 77.5% | 47% | 91.4% | 88.3% | 98.1% | 82.3% | 106% | 75.7% | 89.2% | 87 | 97.8% | 89.4% | 93.7% | 87.6%
